Source: PubChem BioAssay (National Center for Advancing Translational Sciences (NCATS))
A selection: hits, their analogues and other compounds. The true share with any hit is near 9%.
BAZ2B block – BAZ2B (human) inhibition | AID 504333 | AlphaScreen BAZ2B-H3K14Ac peptide displacement | Potency, µM (highest dose often 114 µM), inactives show at the top dose activity change, negative = inhibition, usual class: inhibitors | 4.4% of 360,000 active | Q9UIF8; note: % is set by controls: 0 for no effect and ±100 for the full control effect; nearly all actives have a fitted effect of over 60% in size
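AlphaScreen displacement: compounds (up to 110uM) incubated 30 min at room temperature with a preformed 50 nM BAZ2B/50 nM biotinylated H3K14Ac peptide complex in PBS pH 7.4 with Tween-20. Donor and acceptor beads at 10 ug/mL final added, 20 min light-protected before reading.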
HP1b binding inh – inhibitors of HP1-beta chromodomain binding to methylated histone tails; AlphaScreen HP1-beta / biotin-H3K9me3 peptide binding; 0.56% of 390,000 active; P83916; Potency, µM (series often up to 114 µM), for inactives: top-dose activity change, negative = inhibition, usual class: inhibitors; note: nearly all actives have a fitted effect of over 70% in size
Target sequence (P83916 whole entry, looked up): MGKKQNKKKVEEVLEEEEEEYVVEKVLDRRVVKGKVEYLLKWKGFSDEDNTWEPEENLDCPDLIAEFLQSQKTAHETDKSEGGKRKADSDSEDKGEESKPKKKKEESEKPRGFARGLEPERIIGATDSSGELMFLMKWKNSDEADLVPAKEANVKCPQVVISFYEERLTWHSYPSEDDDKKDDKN
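AlphaScreen: HP1-beta (50 nM) preformed 30 min with biotin-H3(1-18)K9me3 peptide (50 nM) in PBS pH 7.4, 0.01% Tween-20. Compound added for 30 min at RT, then streptavidin donor/nickel chelate acceptor beads (10 ug/mL) for 30 min.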
JMJD2A Tudor – inhibitors of human JMJD2A Tudor domain; AID 504339; 4.4% of 390,000 active; O75164; AlphaScreen JMJD2A-Tudor / H3K4me3 peptide binding; Potency, µM (highest dose often 114 µM), for inactives: top-dose activity change, negative = inhibition, usual class: inhibitors; note: % is set by controls: 0 for no effect and ±100 for the full control effect; nearly all actives have a fitted effect of over 50% in size
ALOX12 inh – inhibitors of human 12S-lipoxygenase ALOX12 | P18054 | purified 12hLO, xylenol orange hydroperoxide absorbance | Potency, µM (highest dose often 108 µM), inactives show at the top dose activity change, negative = inhibition, most hits filed as inhibitors | 1.1% of 580,000 active | AID 1671190; note: % is set by controls: 0 for no effect and ±100 for the full control effect
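Hydroperoxide product was detected by ferrous iron/xylenol orange as the 573 to 405 nm absorbance ratio. Arachidonic acid at 40 uM (final) was turned over for 30 min at room temperature by 150 nM human 12hLO, pH 7.0 Hepes buffer, after 15 min compound preincubation.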
G9a inh – G9a (human) methyltransferase inhibition; G9a H3K9 monomethylation, AlphaScreen, 2 h; 8.8% of 350,000 active; AID 504332; Potency, µM (series often up to 102 µM), inactives show at the top dose activity, negative = inhibition, usual class: inhibitors; Q96KQ7; note: % is set by controls: 0 for no effect and ±100 for the full control effect; nearly all actives have a fitted effect of over 75% in size
Target sequence (Q96KQ7 913-1193 limits assumed): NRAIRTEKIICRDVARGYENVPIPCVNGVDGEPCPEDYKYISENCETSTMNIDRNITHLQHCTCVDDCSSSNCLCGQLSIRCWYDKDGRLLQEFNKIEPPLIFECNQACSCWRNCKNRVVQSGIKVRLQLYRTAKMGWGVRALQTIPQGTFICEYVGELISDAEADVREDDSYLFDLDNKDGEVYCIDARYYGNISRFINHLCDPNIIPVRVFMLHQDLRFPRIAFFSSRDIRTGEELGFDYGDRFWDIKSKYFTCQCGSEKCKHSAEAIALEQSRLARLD
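Methyltransferase reactions run at room temperature for 2 h (20 nM enzyme, 500 nM biotin-H3K9 peptide, 20 uM SAM) after a 15 min compound preincubation; product detected by AlphaScreen beads and anti-H3K9me1 antibody.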
PLK1 PBD block – PLK1 (human) polo-box domain binding inhibition | 2.8% of 360,000 active | Potency, µM, inactives show max response, negative = inhibition, actives largely listed as inhibitors | AID 720504 | Plk1 PBD binding of FITC phosphopeptide, fluorescence polarization; note: series mostly up to about 57 µM; % is set by controls: 0 for no effect and ±100 for the full control effect; nearly all actives have a fitted effect of over 65% in size
* hit, by the source's call; i = inactive; ? = inconclusive; . = no result given; [ ] = dose if it differs, or a comment. Calls come from the whole dose curve; as a rule, active = well fitted curve in the direction sought with a large enough effect; inconclusive = small, poorly fitted or top-dose-only effect, or another doubt; inactive = no such curve, though single readings can be large; an effect the other way counts as inactive or inconclusive. Potency is the fitted concentration of half-maximal effect.

SMILES	BAZ2B block	HP1b binding inh	JMJD2A Tudor	ALOX12 inh	G9a inh	PLK1 PBD block
C=CCOc1cccc(C2/C(=C(/O)c3ccccc3)C(=O)C(=O)N2CCN2CCOCC2)c1 (stereo unspecified)	?	11.9%	79.4µM*	-5.4%	?	-12.5%
Cc1cccnc1NC(=O)C(C)Oc1ccccc1 (stereo unspecified)	-2.0%	19.5%	-8.9%	467.4%	-29.5%[12.7 µM]	-5.0%
CCN(CC)C(=O)[C@H]1CC(CC(=O)NC/C=C(\C)CCC=C(C)C)C(=O)N2CCc3c([nH]c4ccc(OC)cc34)[C@]12C (stereo partly specified)	.	?	50.1µM*	-52.9%	.	-5.8%
Cc1ccc(-c2[nH]nc3c2C(C)C(C#N)=C(N)O3)cc1 (stereo unspecified)	-7.9%	9.6%	-23.6%	-28.1%	18.9%[59 µM]	-11.5%
O=C(CSc1nc(-c2ccccc2)ns1)NCC1CCCO1 (stereo unspecified)	-16.4%	-6.3%	-4.1%	-27.4%	22.4µM*	15µM*
COc1ccc(-n2c(C)cc(/C=C3\C(=N)N4N=C(CC(=O)N5CCOCC5)SC4=NC3=O)c2C)cc1	44.7µM*	15.7%	-34.1%	-19.2%	-4.8%[0.0925 µM]	-15.2%
COc1cc(NS(=O)(=O)c2ccc(NC(=S)NC(=O)c3sc4cc(F)ccc4c3Cl)cc2)nc(OC)n1	-28.6%	?	?	?	?	26.7µM*
CN(C)c1ccc(N=Nc2ccccc2C(=O)OCC(=O)N2CCCC2)cc1	39.8µM*	?	56.2µM*	-5.3%	25.1µM*	3.1%
COc1cc(/C=C2\CCC/C(=C\c3ccc(O)c(OC)c3)C2=O)ccc1O	?	?	28.2µM*	?	44.7µM*	-9.9%
COc1ccccc1CCNC(=O)Cn1ccc2cc(S(=O)(=O)N3CCCC3)ccc21	-16.9%[57.1 µM]	16.5%	-30.8%	5.7%	10.6%	?
COc1ccccc1C=C1SC(=S)NC1=O	.	-16.3%	-20.8%	-26.5%	.	26.7µM*
O=C(Nc1c2ccccc2nc2ccccc12)C(Cl)(Cl)Cl	10.5%	46.9%	12.9%	.	44.7µM*	-10.6%
CCCNC(=O)CN1CCN(c2cc3ccccc3c(Cl)n2)CC1	-1.5%	48.1%	-16.4%	?	?	-8.7%
CCOC(=O)C1=C(C)OC(N)=C(C#N)C1c1cc2cc(C)ccc2nc1N1CCCCC1 (stereo unspecified)	-11.8%	53.4%	-2.9%	?	10µM*	?
COCCNC(=O)CSc1nc2ccccc2c(=O)n1CCC(=O)N1CCN(c2ccccc2)CC1	-11.6%	0.6%	-25.3%	-9.9%	19.4%[59 µM]	-9.9%
Cc1ccc(S(=O)(=O)N2CCC(n3c(C)nc4cccnc43)CC2)c(C)c1	-2.8%	18.9%	-0.3%	-16.4%	-4.3%[59 µM]	.
CCOC(=O)N1CCN(c2c(F)cc3[nH]c(=S)[nH]c3c2Br)CC1	-3.9%	6.5%	-21.6%	?	?	-24.7%
O=C(CSc1nc(-c2ccccc2)c(-c2ccccc2)[nH]1)NCc1ccco1	-28.9%	-19.4%	39.8µM*	-19.9%	?	21.2µM*
Cc1cc(OCC(=O)OCC(=O)N2c3ccccc3NC(=O)C2(C)C)ccc1Cl	79.4µM*	2.1%	?	i	18.4%[12.7 µM]	-12.0%
COc1ccc(CN2CC(=O)N3[C@H]4c5ccccc5OC[C@@H]4[C@H](c4ccccc4)[C@]3(C)C2=O)cc1	-1.3%	14.6%	-25.2%	-13.7%	-1.3%[0.501 µM]	4.7%
COC(=O)C1=C(C(=O)OC)[C@@H]2N(C)c3ccc(OC)cc3[C@@]23C[C@@H](C(=O)OC)N(C(=O)CC(C)C)C3=N1	.	?	50.1µM*	-28.3%	.	3.3%
COc1ccccc1N(C)S(=O)(=O)c1ccc(Cl)c(C(=O)NCc2ccco2)c1	.	-15.1%	?	-13.1%	.	-11.4%
CCOc1ccc(NC(=O)CN(C)C(=O)c2ccc(N3CCCCCC3)c([N+](=O)[O-])c2)cc1OCC	?	-37.2%	50.1µM*	12.8%	12.8%[2.33 µM]	-3.1%
